Reference: PubChem BioAssay (NCI)
Compounds without any hit were thinned out: in the full panel of roughly 79,000, 15% have a hit. Activity calls are given as the source filed them. Cut-off read from the data, not from the text of the source: active = growth inhibition above about 70%; inactive = the rest.

Columns and labels:
[1] = NCI Yeast Anticancer Drug Screen. Data for the rad52 strain (AID 147);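 note: 0% = growth of vehicle-treated control cultures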; settings: S. cerevisiae rad52 mutant growth inhibition, stronger effect = higher value
Procedure, shortened: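 Compounds are applied to a genetically defined yeast strain lacking normal DNA damage repair, and inhibition of growth is expressed relative to cultures given vehicle only.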

[2] = NCI Yeast Anticancer Drug Screen. Data for the wt1 strain (AID 149);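 note: 0% = growth of vehicle-treated wt1 cultures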; settings: S. cerevisiae wt1 strain (SPY 50644) growth inhibition, stronger effect = higher value
Procedure, shortened: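 Yeast wt1 strain exposed to compounds; growth inhibition measured relative to vehicle-treated controls.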

[3] = NCI Yeast Anticancer Drug Screen. Data for the rad50EPP+ strain (AID 151);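 note: 0% = growth of vehicle-treated control cultures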; settings: S. cerevisiae rad50 mutant strain, stronger effect = higher value
Procedure, shortened: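 Compounds were applied to the rad50EPP+ yeast strain, which bears a defined DNA repair alteration, and growth inhibition was determined relative to vehicle-treated cultures.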

[4] = NCI Yeast Anticancer Drug Screen. Data for the mgt1 strain (AID 153); settings: S. cerevisiae mgt1 mutant growth inhibition, stronger effect = higher value
Procedure, shortened: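 Strain: mgt1 yeast, one of a set carrying defined DNA damage repair or cell cycle control alterations. Compound-treated growth compared with vehicle.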

[5] = NCI Yeast Anticancer Drug Screen. Data for the rad50 strain (AID 155);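 note: 0% = growth of vehicle-only cultures of the same strain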; settings: S. cerevisiae rad50 strain growth inhibition, stronger effect = higher value
Procedure, shortened: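 Yeast carrying a defined DNA repair defect were exposed to test compounds, and growth was compared with vehicle-treated controls to give percent inhibition.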

[6] = NCI Yeast Anticancer Drug Screen. Data for the mec2-1 strain (AID 157); settings: S. cerevisiae mec2-1 strain, stronger effect = higher value
Procedure, shortened: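 Strain: mec2-1 (DNA repair/cell cycle alteration). Compound exposure, then growth measured; inhibition expressed relative to vehicle.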

[7] = NCI Yeast Anticancer Drug Screen. Data for the rad14 strain (AID 159);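 note: 0% = growth of vehicle-treated control cultures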; settings: S. cerevisiae rad14 strain growth inhibition, stronger effect = higher value
Procedure, shortened: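 Yeast cells carrying a defined DNA-repair defect were exposed to compounds, and growth inhibition was calculated relative to vehicle-treated control cultures.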

[8] = NCI Yeast Anticancer Drug Screen. Data for the sgs1 mgt1 strain (AID 161);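 note: 0% = growth of cultures given vehicle only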; settings: S. cerevisiae sgs1 mgt1 strain, stronger effect = higher value
Procedure, shortened: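 Mutant yeast exposed to compound; growth scored against vehicle-only wells.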

[9] = NCI Yeast Anticancer Drug Screen. Data for the CLN2oe strain (AID 163);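 note: 0% = growth of vehicle-only control cultures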; settings: S. cerevisiae CLN2oe strain, stronger effect = higher value
Procedure, shortened: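 Growth of a genetically modified yeast strain is measured after compound exposure and compared with cultures given vehicle alone.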

[10] = NCI Yeast Anticancer Drug Screen. Data for the cln2 rad14 strain (AID 165);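 note: 0% = growth equal to vehicle treated cultures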; settings: S. cerevisiae cln2 rad14 strain, stronger effect = higher value
Procedure, shortened: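 Compounds are applied to the cln2 rad14 yeast strain, and growth is then compared with that of vehicle-treated cultures to give inhibition.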

[11] = NCI Yeast Anticancer Drug Screen. Data for the bub3 strain (AID 167); settings: S. cerevisiae bub3 mutant strain, stronger effect = higher value
Procedure, shortened: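 Compounds were applied to a genetically altered yeast strain carrying a cell-cycle control defect. Growth inhibition was scored against vehicle-treated controls.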

[12] = NCI Yeast Anticancer Drug Screen. Data for the wt2 strain (AID 169);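 note: 0% = growth of vehicle-treated yeast cultures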; settings: S. cerevisiae wt2 strain growth inhibition, stronger effect = higher value
Procedure, shortened: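 This strain belongs to a panel of yeast strains with defined genetic alterations in DNA damage repair or cell cycle control. Compounds are applied, and growth inhibition is measured against vehicle-treated cultures.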

[13] = NCI Yeast Anticancer Drug Screen. Data for the mlh1 strain (AID 171);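 note: 0% = growth of vehicle-treated control cultures of the same strain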; settings: S. cerevisiae mlh1 strain growth inhibition, stronger effect = higher value
Procedure, shortened: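 Growth of the mutant yeast strain after compound exposure, expressed as inhibition relative to vehicle-only controls.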

[14] = NCI Yeast Anticancer Drug Screen. Data for the sgs1 strain (AID 173);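 note: 0% = growth of vehicle-only control cultures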; settings: S. cerevisiae sgs1 mutant, stronger effect = higher value
Procedure, shortened: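 Growth of a yeast strain bearing a defined genetic alteration is measured after compound treatment. Inhibition is expressed relative to vehicle-only controls.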

[15] = NCI Yeast Anticancer Drug Screen. Data for the mlh1 rad18 strain (AID 175); settings: S. cerevisiae mlh1 rad18 strain growth inhibition, stronger effect = higher value
Procedure, shortened: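 Read-out is yeast growth inhibition, calculated against vehicle-only controls. The compound was applied to a strain engineered with DNA damage repair alterations.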

[16] = NCI Yeast Anticancer Drug Screen. Data for the rad18 strain (AID 177); settings: S. cerevisiae rad18 mutant growth inhibition, stronger effect = higher value
Procedure, shortened: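 Growth of the mutant yeast strain after compound exposure, normalised to vehicle-only cultures.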

[17] = at 5.0 µM (retest, dose inferred, filed as 0.5)
[18] = at 50.0 µM (retest, dose inferred, filed as 5.0)

Measured: growth inhibition

C=C(Cl)COC(=O)Nc1cccc(Cl)c1
active: [1]; at 33.0 µM 80% | [1]; at 100.0 µM 97% | [2]; at 100.0 µM 90% | [3]; at 33.0 µM 75% | [3]; at 100.0 µM 84% | [4]; at 100.0 µM 96% | [5]; at 33.0 µM 80% | [5]; [18] 79% | [5]; at 50.0 µM 82% | [5]; at 100.0 µM 97% | [6]; at 100.0 µM 91% | [7]; at 100.0 µM 97% | [9]; at 100.0 µM 94% | [11]; at 100.0 µM 92% | [12]; at 100.0 µM 98% | [13]; at 100.0 µM 97% | [14]; at 100.0 µM 97% | [15]; [18] 80% | [15]; at 50.0 µM 82.5% | [16]; at 100.0 µM 94%
inactive: [1]; at 1.2 µM 3% | [1]; at 3.7 µM 8% | [1]; at 11.0 µM 30% | [2]; at 1.2 µM -1% | [2]; at 3.7 µM -1% | [2]; at 11.0 µM 1% | [2]; at 33.0 µM 13% | [3]; at 1.2 µM 7% | [3]; at 3.7 µM 25% | [3]; at 11.0 µM 52% | [4]; at 1.2 µM -14% | [4]; at 3.7 µM -6% | [4]; at 11.0 µM -11% | [4]; at 33.0 µM 16% | [5]; at 1.2 µM 8% | [5]; at 3.7 µM 27% | [5]; [17] 0% | [5]; at 11.0 µM 58% | [6]; at 1.2 µM -19% | [6]; at 3.7 µM -10% | [6]; [17] -17% | [6]; at 11.0 µM -25% | [6]; at 33.0 µM 0% | [6]; [18] 19% | [6]; at 50.0 µM 3.15% | [7]; at 1.2 µM 1% | [7]; at 3.7 µM 2% | [7]; at 11.0 µM 4% | [7]; at 33.0 µM 39% | [8]; [17] -14% | [8]; [18] 47% | [8]; at 50.0 µM 45% | [9]; at 1.2 µM 0% | [9]; at 3.7 µM -5% | [9]; at 11.0 µM -10% | [9]; at 33.0 µM 3% | [10]; [17] 19% | [10]; [18] 16% | [10]; at 50.0 µM 25.1% | [11]; at 1.2 µM -17% | [11]; at 3.7 µM -17% | [11]; [17] -25% | [11]; at 11.0 µM -8% | [11]; at 33.0 µM 9% | [11]; [18] 18% | [11]; at 50.0 µM 34.4% | [12]; at 1.2 µM -3% | [12]; at 3.7 µM -1% | [12]; at 11.0 µM 1% | [12]; at 33.0 µM 39% | [13]; at 1.2 µM -6% | [13]; at 3.7 µM -1% | [13]; at 11.0 µM 1% | [13]; at 33.0 µM 36% | [14]; at 1.2 µM 0% | [14]; at 3.7 µM 3% | [14]; at 11.0 µM 13% | [14]; at 33.0 µM 63% | [15]; [17] -13% | [16]; at 1.2 µM -1% | [16]; at 3.7 µM -2% | [16]; at 11.0 µM 8% | [16]; at 33.0 µM 55%
